This is part of a sample that, as a whole, favours compounds with a hit. Of some 83,000 tested, about 20% had one in any assay.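 Each cell line was grown in a 96-well plate and treated with one concentration of compound for 48 hours. Values below 10 were considered active.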 Unmarked numbers belong to inactive results. Activity calls are given as the source filed them.

The first assay deals with EKVX NSCLC. Nature of the assay: NCI-60 one-dose screen, 48 h (100 = growth as untreated, 0 = no growth, -100 = all killed). Conditions: 10 µM unless noted.
With `COc1ccc(Cn2cc3c(c2-c2cc(OC)c(OC)c(OC)c2)CCc2c(CN4CCOCC4)noc2-3)cc1`, the growth is 43.4%.
For the molecule `CN(C)CCN(C)c1ccc2ncc(C#Cc3cncc(C(=O)Nc4ccc(CN5CCN(C)CC5)c(C(F)(F)F)c4)c3)n2n1`, the growth is 86.9%.
The same measure, in the same setting: next, `CCO/C=N/C1=C(C#N)C(c2ccc(F)cc2)c2sc3c(CC)cccc3c2O1` (configuration not stated): 49%; `COc1ccc(/C=C/C(=O)c2cccc(NC(=O)CSc3nc4ccccc4c(=O)n3-c3ccccc3)c2)cc1OC`: 103%; `CCN1CCN(Cc2cn(-c3ccc(S(N)(=O)=O)cc3)nn2)CC1`: 103%.
The same measure, in the same setting: next, `Cc1cccc2c3c(sc12)C(c1ccc(Cl)cc1)c1c(nc(CC(=O)Nc2ccccc2)[nH]c1=O)O3` (configuration not stated): 63.7%; `C=C=COc1cccc(/C(N)=N/C(N)=N/c2nc3ccccc3s2)c1`: 55.8%.
Take `Cc1cc2nc(C(Cl)Cl)nc(-c3cccs3)n2n1`: the growth was -7.94% (active).

The next assay has as its system SN12C renal. The description is as above. The settings on record: 10 µM unless noted.
Regarding `COc1cc(-c2nnc(SCc3ccc(O)c4ncccc34)n2-c2ccccc2)cc(OC)c1OC`, the growth was 8.79% (active).
Turning to `CN1c2ccccc2Sc2cc(C=C(C#N)C#N)ccc21`, the growth is 92.7%.
For `CC(=O)N(C)C1CCc2c(sc(NC(=O)c3ccc(C(C)(C)C)cc3)c2C(N)=O)C1` (configuration not stated), the growth is 71.1%.
Still for that read-out and setting: for `COc1cc(/C=N/NC(=O)c2cn(C3CC3)c3c(OC)c(N4CC5CCCNC5C4)c(F)cc3c2=O)ccc1O` (configuration not stated) the value was 23.8%; for `CC1(C)[C@@H](O)CC[C@]2(C)[C@H]3CC[C@@H]4[C@H]5[C@H](C(=O)/C=C\c6ccc([N+](=O)[O-])cc6)CC[C@]5(O)CC[C@@]4(C)[C@]3(C)CC[C@@H]12`, 73.5%.
`CCCCCc1ccc(S(=O)(=O)Nc2cccc(-c3csc(NC(=O)CN4CCN(C)CC4)n3)c2)cc1`: the growth was 90.6%.
`O=S(=O)(NCCNc1nccc(-n2cnc3ccccc32)n1)c1ccc(Br)cc1`: the growth was 91.5%.
As for `COc1ccccc1-n1cc(C#N)c(N)c1C(=O)c1ccc(Br)cc1`, the growth is 82.7%.
On the same count and under the same terms, for `COc1cc2oc(-c3cccc(C(=O)N[C@@H](CC(C)C)C(=O)OC(C)(C)C)c3)cc(=O)c2c(OC)c1OC` the value was 57%; for `CC1(C)CC[C@]23CC[C@]4(C)[C@H](CC[C@@H]5[C@@]6(C)CCCN(CO)C(C)(C)[C@@H]6CC[C@]54C)[C@H]2[C@H]1OC3`, 89.6%.
On to `CCOC(=O)c1c(NC(=O)c2ccccc2C(F)(F)F)sc2c1CCC(=O)C2`, for which the growth is 25.8%.
As for `COc1ccc(N2C(=O)c3cc(Cl)ccc3NC2SCc2ccccc2)cc1` (configuration not stated), the growth is 91.5%.
In the case of `CCCCCc1ccc(S(=O)(=O)Nc2cccc(-c3csc(NC(=O)CNCCN(C)C)n3)c2)cc1`, the growth is 91.2%.
For `O=C1CCCc2nc(Nc3ccc(S(=O)(=O)Nc4ccc([N+](=O)[O-])cc4)cc3)ncc21`, the growth was 96.2%.
Consider `Clc1nc2ccccc2nc1-c1nnc(C2CCCCC2)o1`, for which the growth was 101%.
For `Cc1ccc(C2=NN(C)C(=O)C3(CCCC3)C2)cc1`, the growth is 101%.
For `O=C1[C@H]2Cc3c([nH]c4ccccc34)[C@@H](c3c(Cl)cccc3Cl)N2C(=O)CN1C1CCN(CC2CCCCC2)CC1`, the growth is 87.8%.
Consider `NC(=O)c1cccc(-n2ccc3cc(NC(=O)Nc4ccc(N5CCOCC5)c(C(F)(F)F)c4)ccc32)n1`, for which the growth is 14.1%.
As to `COc1ccc(N2CCN(C3=C(Cl)C(=O)C(C)=C(C)C3=O)CC2)cc1`, the growth is 99.3%.
`C=C(C=O)[C@@H]1CC[C@]2(C)[C@H](C(=O)C=C3[C@H]4C[C@](C)(C(=O)OC)CC[C@]4(C)CC[C@]32C)[C@@]1(C)CCC#N`: the growth is 12.8%.
As for `CCOc1ccc(C(=O)Nc2ncc(Cc3ccc(F)cc3)s2)cc1`, the growth is 36%.
Regarding `Cc1ccc(-c2cc3nc(C(Cl)Cl)nc(-c4cccs4)n3n2)cc1`, the growth is 85.9%.
For `CCOC(=O)c1c(N)c(C#N)cn1-c1cc(OC)c(OC)c(OC)c1`, the growth is 101%.
On the same count and under the same terms, for `CC(=O)C1=C(C)NC(NNC(N)=S)=NC1c1ccccc1` (configuration not stated) the value was 83.8%.
Take `NS(=O)(=O)c1ccc(Nc2nc(N/N=C/c3ccccn3)nc(Nc3ccccc3)n2)cc1`: the growth is 2.73% (active).
With `Oc1cccc2ccc(-c3nnc(SCc4ccc(O)c5ncccc45)o3)nc12`, the growth is 7.07% (active).
The same measure, in the same setting: next, `O=C1CCCC2=C1C(c1c[nH]c3ccc(Br)cc13)Cc1cc(Br)ccc1N2` (configuration not stated): 34.5%.
Turning to `COC(=O)c1[nH]nc2c1C1(C(=O)N(C)c3ccccc31)C(C#N)=C(N)O2` (configuration not stated), the growth is 97.9%.
On to `CC1=NC2=NC(=O)/C(=C3/N=C(C)C=C(c4ccccc4)N3N)NN2C(c2ccccc2)=C1`, for which the growth was 100%.
Take `Nc1cc(-c2c[nH]c3ccc(Br)cc23)nc2cc(-c3c[nH]c4ccc(Br)cc34)nn12`: the growth is 26.8%.
As for `O=S(=O)(NCCNc1nccc(-n2cnc3ccccc32)n1)c1ccc(Cl)cc1`, the growth is 96.6%.
Turning to `COc1ccc(Cn2cc3c(c2-c2cc(OC)c(OC)c(OC)c2)CCc2c(CN4CCOCC4)noc2-3)cc1`, the growth is 31.6%.
In the case of `CN(C)CCN(C)c1ccc2ncc(C#Cc3cncc(C(=O)Nc4ccc(CN5CCN(C)CC5)c(C(F)(F)F)c4)c3)n2n1`, the growth was 36.1%.
Consider `CCO/C=N/C1=C(C#N)C(c2ccc(F)cc2)c2sc3c(CC)cccc3c2O1` (configuration not stated), for which the growth is 22.9%.
`COc1ccc(/C=C/C(=O)c2cccc(NC(=O)CSc3nc4ccccc4c(=O)n3-c3ccccc3)c2)cc1OC`: the growth was 105%.
Same read-out and setting: next, `CCN1CCN(Cc2cn(-c3ccc(S(N)(=O)=O)cc3)nn2)CC1`: 104%.
On the same count and under the same terms, next, `Cc1cccc2c3c(sc12)C(c1ccc(Cl)cc1)c1c(nc(CC(=O)Nc2ccccc2)[nH]c1=O)O3` (configuration not stated): 71.9%; `C=C=COc1cccc(/C(N)=N/C(N)=N/c2nc3ccccc3s2)c1`: 66.7%; `Cc1cc2nc(C(Cl)Cl)nc(-c3cccs3)n2n1`: 62.3%.

For the origin of these results see PubChem BioAssay (NCI).
